In all, about 310,000 compounds went through this assay and about 2,200 (0.71%) showed an effect of 50% or more. Effects have a minus sign here. The sample holds strong results, similar compounds and a random draw of the others, so the mix is not that of the screen.
Each molecule was assayed against human ether-à-go-go-related gene (hERG) potassium channel (human, UniProt Q12809) (assay: primary screen, population patch clamp on CHO cells stably expressing hERG; higher = less effect of the substance).
Chain of human ether-à-go-go-related gene (hERG) potassium channel (Q12809 whole entry, looked up): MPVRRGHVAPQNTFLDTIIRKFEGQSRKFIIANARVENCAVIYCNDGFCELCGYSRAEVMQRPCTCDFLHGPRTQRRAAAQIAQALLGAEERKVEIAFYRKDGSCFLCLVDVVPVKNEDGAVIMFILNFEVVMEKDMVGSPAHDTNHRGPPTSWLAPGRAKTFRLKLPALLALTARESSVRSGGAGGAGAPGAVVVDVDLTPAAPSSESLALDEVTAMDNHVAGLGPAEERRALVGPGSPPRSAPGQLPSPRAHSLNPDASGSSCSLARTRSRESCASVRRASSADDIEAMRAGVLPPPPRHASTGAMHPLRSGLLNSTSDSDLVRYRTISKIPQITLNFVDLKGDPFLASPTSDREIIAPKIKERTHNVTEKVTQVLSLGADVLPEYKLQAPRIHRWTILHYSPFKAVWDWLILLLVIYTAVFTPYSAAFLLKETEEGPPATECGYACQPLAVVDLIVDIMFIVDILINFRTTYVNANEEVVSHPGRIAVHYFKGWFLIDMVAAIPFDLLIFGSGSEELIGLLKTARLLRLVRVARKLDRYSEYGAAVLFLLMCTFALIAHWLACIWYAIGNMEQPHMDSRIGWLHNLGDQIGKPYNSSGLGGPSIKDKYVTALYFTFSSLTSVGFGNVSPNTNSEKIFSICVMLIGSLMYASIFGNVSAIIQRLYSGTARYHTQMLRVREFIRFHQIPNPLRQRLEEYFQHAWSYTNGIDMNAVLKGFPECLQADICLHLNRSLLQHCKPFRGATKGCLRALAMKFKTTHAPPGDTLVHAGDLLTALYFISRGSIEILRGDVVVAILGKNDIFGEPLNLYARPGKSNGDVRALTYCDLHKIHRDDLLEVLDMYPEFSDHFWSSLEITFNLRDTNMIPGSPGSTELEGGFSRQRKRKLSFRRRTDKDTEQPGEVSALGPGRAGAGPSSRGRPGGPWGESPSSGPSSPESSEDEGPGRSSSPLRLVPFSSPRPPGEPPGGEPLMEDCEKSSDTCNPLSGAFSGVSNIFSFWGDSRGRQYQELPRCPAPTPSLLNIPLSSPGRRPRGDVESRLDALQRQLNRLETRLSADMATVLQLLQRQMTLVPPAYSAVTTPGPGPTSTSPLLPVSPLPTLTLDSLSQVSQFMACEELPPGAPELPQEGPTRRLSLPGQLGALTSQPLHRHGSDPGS

Compound	hERG current change (%, negative = inhibition) at 1uM
CCCCN1C(Nc2ccccc2)=NC[C@@H]1C	16.3%
Cc1cc(N2CCN(Cc3nc(-c4ccc(F)cc4)oc3C)CC2)cc(C)n1	-27.2%
Cc1ccc(C(=O)N/C(=C/c2ccc(C(C)C)cc2)C(=O)NCCCN2CCOCC2)cc1	-22%
COc1cccc(NC(=O)NCCCN2CCN(c3ccc(F)cc3)CC2)c1	-51%
Cl.NS(=O)(=O)c1ccc(CCNCc2cc(Br)ccc2OCc2ccccc2)cc1	-44.9%
O=C1N[C@@H](Cc2cn(S(=O)(=O)c3c(F)c(F)c(F)c(F)c3F)c3ccccc23)C(=O)N[C@H]1Cc1ccccc1	10.7%
CCOC(=O)C1(CCc2ccccc2)CCN(Cc2cc(OC)c(OC)cc2OC)CC1	-68.1%
Cc1ccc2c(c1)c(C)c(C)n2CC(O)Cn1nnc2ccccc21 (centres unmarked)	12.4%
O=C(CN1CCN(C(=O)c2cccs2)CC1)Nc1ccc(Br)cc1	-68.2%
CCCOc1cccc(C(=O)N(Cc2ccco2)C2CCS(=O)(=O)C2)c1 (centres unmarked)	3.56%
COc1ccc(CCN(C)C(=O)c2ccc(S(=O)(=O)Nc3ccccc3C)cc2)cc1OC	10.8%
CCOC(=O)c1c(C)nc2ncccn12	2.38%
CCCCCCCCCCOC(=O)Cn1c(COc2ccc(OC)cc2)[n+](C)c2ccccc21.[Cl-]	-70.9%
CNC(=O)c1cc2c(=O)n3cccc(C)c3nc2n(C(C)C)c1=N	-82.3%
Cc1ccc([N+](=O)[O-])c(OCCCN2CCC(Cc3ccccc3)CC2)c1.O=C(O)C(=O)O	-95.8%
CCOc1ccccc1OCCN1CCC(Cc2ccccc2)CC1.O=C(O)C(=O)O	-53.7%
Cc1ccc(NC(=O)CCN2CCN(C/C=C/c3ccccc3)CC2)cc1.Cl	-86.3%
Cl.N=c1n(Cc2ccc(Cl)cc2)c2ccccc2n1CC(O)COc1ccccc1 (centres unmarked)	-17.1%
COC(=O)c1ccccc1NC(=O)CN1CCCCCC1	16.5%
Cc1cc(/C=N/NC(N)=S)c(C)n1-c1ccc(Cl)cc1	1.13%
COc1cccc(NC(=S)NCc2cccnc2)c1	11.1%
COc1ccc(/C=N\NC(=O)c2ccccc2F)cc1COc1ccc(F)cc1	16.6%

Compound	hERG current change (%, negative = inhibition) at 1uM
O=C(NCc1ccc(F)cc1)C(=O)NCC1OCCN1C(=O)c1cccs1 (centres unmarked)	3.51%
O=C(Cn1cnc(S(=O)(=O)N2CCCC2)c1)Nc1cccc(F)c1	14.4%
COc1ccc(-c2nc(CN3CCCC(C(=O)NC4CCCC4)C3)c(C)o2)cc1 (centres unmarked)	-53.5%
COCCCn1c(=N)c(C(=O)NCC2CCCO2)cc2c(=O)n3cccc(C)c3nc21 (centres unmarked)	-74.8%
O=C(CN1CCN(C(=O)c2cccc(F)c2)CC1)Nc1ccccc1F	-36.4%
Cc1ccc(NS(=O)(=O)c2ccc(C(=O)N3CCN(c4ncccn4)CC3)cc2)cc1	1.36%
O=c1[nH]nc(Cc2ccc(-c3cccc(Cl)c3)o2)c2ccccc12	6.53%
Cc1ccc(N=C2NC(=O)C(CC(=O)O)S2)cc1 (centres unmarked)	8.56%
O=C(c1ccc([N+](=O)[O-])cc1)N1CCN(c2ncc(Br)cn2)CC1	-11.3%
O=C(CCS(=O)(=O)c1ccc(Br)cc1)Nc1ccccn1	15.2%
CCCCCC(O)(CCN1CCCCC1)c1ccccc1.Cl (centres unmarked)	-84.7%
COc1ccc(CCNC(=O)CNS(=O)(=O)c2ccc(Br)s2)cc1OC	1.45%
COc1ccc(CCC(C)N2CCC(CO)(Cc3ccccc3)CC2)cc1 (centres unmarked)	-31.6%
COc1ccccc1Nc1nc(N)nc(CN(C)C2CCCCC2)n1	-11.7%
COc1ccccc1C(=O)C1CCCN(Cc2cccc3nccnc23)C1 (centres unmarked)	-45%
CC1CCCN(CCCOc2ccc([N+](=O)[O-])cc2)C1.O=C(O)C(=O)O (centres unmarked)	-77.4%
CCN(CC(=O)N1CCOCC1)S(=O)(=O)c1ccccc1	12.4%
CCc1ccc(-c2cc(C)no2)cc1S(=O)(=O)N1CCN(C(=O)c2ccco2)CC1	-4.73%
Cl.Oc1ccc(CCNc2c3ccccc3nc3ccccc23)cc1O	-3.93%
CC(C)c1ccc(/C=C(\NC(=O)c2ccccc2)C(=O)NCCN2CCOCC2)cc1	-21.9%
CC(C)CN(CC(C)C)CC(O)COc1ccc([N+](=O)[O-])cc1.Cl (centres unmarked)	-52.1%
C=CCc1ccc(OCC(O)CN2CCCCC2)c(OC)c1 (centres unmarked)	-16.5%

Compound	hERG current change (%, negative = inhibition) at 1uM
Cc1ccc(OC(F)F)c(NC(=O)Nc2ccc3c(c2)OCO3)c1	19.9%
CCNc1nc2nc3ccc(C)cn3c(=O)c2cc1C(=O)NCC1CCCO1 (centres unmarked)	-31.2%
COCCCn1c(C(=O)Nc2ccc3c(c2)OCO3)cc2c(=O)n3ccccc3nc21	13.5%
COc1cccc(C(=O)C2CCCN(Cc3ccccn3)C2)c1 (centres unmarked)	-0.481%
C=CCN(CC=C)C(=O)C(=O)c1ccn(-c2c(C)csc2C(=O)OC)c1	-59.3%
CCOC(=O)N1CCN(c2nc(-c3ccc(Cl)cc3)cs2)CC1	-8.51%
O=C(O)C1CCCN1c1nc(-c2ccc(Cl)c(Cl)c2)cc(C(F)(F)F)n1 (centres unmarked)	7.97%
O=C(C1CCC(CNS(=O)(=O)c2cccc3cccnc23)CC1)N1CCc2ccccc21 (centres unmarked)	1.06%
OCC1(CCc2ccccc2)CCN(C/C=C/c2ccccc2)CC1	-86.4%
Cc1nn(Cc2ccccc2)c(C)c1NC(=O)CSc1nc2c(c(C(F)(F)F)n1)CCc1ccccc1-2	2.11%
COc1ccc(C(=O)N2CCN=C2SCc2cccnc2)cc1OC	9.25%
COC(=O)c1ccc(CN2CCC(n3nccc3NC(=O)C3CC3)CC2)cc1	-6.68%
CC(C)CC1NC(=O)N(CC(=O)NC2CCCc3ccccc32)C1=O (centres unmarked)	9.38%
COc1cc(OC)c(OC)cc1CN1CCCC(C(=O)c2ccc3c(c2)OCO3)C1 (centres unmarked)	-27.7%
CCCCCCCCCCOC(=O)Cn1c(COc2ccc(Cl)cc2)[n+](C)c2ccccc21.[Cl-]	-79.1%
COc1ccccc1CNn1c(-c2cccc(C)c2)nc2ccccc2c1=O	5.72%
CC(=O)N1C[C@H](O)C[C@H]1C(=O)O	-19%
Cc1ccc(-c2csc(N3CCC(NS(=O)(=O)c4ccc5c(c4)OCCO5)CC3)n2)cc1	9.83%
CC(C)C(NC(=O)C1CCCCC1)C(=O)N1CCN(c2ccc(F)cc2)CC1 (centres unmarked)	-32.1%
CC(C)(C)OC(=O)NC(CNCc1ccccc1)Cc1ccccc1 (centres unmarked)	3.93%
Cc1ccc2nc(SC(C)C(=O)NC3CCCc4ccccc43)[nH]c2c1 (centres unmarked)	11.6%
O=c1[nH]c(=O)n(CCC2=CCCCC2)c(O)c1C=NCc1cccnc1	9.06%

Compound	hERG current change (%, negative = inhibition) at 1uM
CCC(C)(C)c1ccc(OCCCC[n+]2cccc(C)c2C)c(C(C)(C)CC)c1.[Br-]	-52.7%
COc1ccc(C[C@@H]2CN3C(=NC[C@@H]3Cc3ccc(O)cc3)N2C[C@H](C)NC(=O)CCC2CCCCC2)cc1	-64.6%
Cc1ccc(-c2nn3nnnc3c3ccccc23)cc1	12.9%
Br.O=[N+]([O-])c1ccc(CSC2=NCCN2)cc1	8.87%
CCOC(=O)c1c(C)[nH]c(N=Nc2cccc(OC)c2)c1C	6.77%
CCOC(=O)CCCCC(=O)c1[nH]c(=O)[nH]c1CSc1nnc2c3ccccc3n(C(C)C)c2n1	-0.434%
COC(=O)c1c(NC(=O)c2nn(C)cc2Cl)sc2c1CCCC2	19.3%
COCCCNS(=O)(=O)c1ccc2c(c1)OCCO2	5.7%
CC(=O)Nc1ccc(S(=O)(=O)Nc2ccc(S(=O)(=O)N3CCCC3)cc2)cc1	4.58%
O=C(c1nn(Cc2ccccc2)c(=O)c2ccccc12)N1CCN(c2ccccn2)CC1	-14.5%
CC(C)Cc1cc(C(=O)O)n[nH]1	5.43%
CN1CCN(C2=C(Cl)C(=O)N(CCc3ccccc3)C2=O)CC1	17.7%
COc1cc(C(=O)N2CCN(C/C=C/c3ccccc3)CC2)cc(OC)c1C	6.9%
Clc1cccc(OCCCCN2CCCCC2)c1	-4.66%
O=C(Nc1ccc(-n2ccc(C(F)(F)F)n2)cc1)Nc1cccc(Cl)c1	11.3%
COc1cccc(NC(=O)CSc2nc3c(sc4ccccc43)c(=O)n2CCCN2CCCC2)c1	-3.14%
CC1CN(C(=O)CCC(=O)NCCCN2CCC(Cc3ccccc3)CC2)c2cc(Cl)ccc2O1 (centres unmarked)	-62.2%
CC1(C)CC(=O)c2cc(OCC(=O)NCCN3CCOCC3)ccc2O1	16.6%
Brc1ccc(C=Nc2ccc3c(c2)OCCOCCOCCO3)s1	-58.3%
O=C(NCC(c1cccs1)N1CCOCC1)c1cc(S(=O)(=O)N2CCOCC2)c(Cl)cc1Cl (centres unmarked)	6.08%

— paper PMC4336329 (PLoS ONE, 2015)
